The source of these data is the supplement of paper PMC10037445.

The test system of experiment [1] is RAW-Dual. In words: NF-kB SEAP reporter activity, fold change vs agonist alone; higher = enhanced NF-kB activity. In short, it runs like this: (§1)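 Supernatant from RAW-Dual macrophages was read after 20 hours for IRF by QuantiLuc luminescence and for NF-κB by QuantiBlue absorbance at 620 nm. The cells (50,000 cells/well in DMEM, 384-well plates, 37 °C, 5% CO2) had received 50 nL of library stock by pin tool and, 1 h later, a PRR agonist. Reporter activity is expressed relative to agonist-alone wells as fold change, and wells were flagged cytotoxic if IncuCyte confluency was under 70% of agonist controls in both mask sets.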

For experiment [2], the system named is RAW-Dual. In words: NF-kB SEAP reporter activity, fold change vs agonist alone; cytotoxicity flag (confluency mask): not cytotoxic; higher = enhanced NF-kB activity. The method, boiled down:
as §1

Experiment [3] has as its system RAW-Dual. The experiment can be described thus: NF-kB SEAP reporter activity, fold change vs agonist alone; cytotoxicity flag (confluency mask): cytotoxic (confluency <70% of control); higher = enhanced NF-kB activity. In short, it runs like this:
as §1

[4] abbreviates: library stock concentration (final ~1000-fold dilution): 10 mM, cytotoxicity flag (confluency mask): not cytotoxic, agonist: Imiquimod (TLR7) […].
The mark [5] stands for this setting: library stock concentration (final ~1000-fold dilution): 10 mM, cytotoxicity flag (confluency mask): not cytotoxic, agonist: MPLA (TLR4) […].
The mark [6] stands for this setting: agonist: ODN 1826 (TLR9) 0.5 ug/mL.
The mark [7] stands for this setting: agonist: Pam2CSK4 (TLR2/6) 0.1 ug/mL.
[8] abbreviates: agonist: Pam3CSK4 (TLR2/1) 0.1 ug/mL.
[9] abbreviates: library stock concentration (final ~1000-fold dilution): 10 mM, cytotoxicity flag (confluency mask): cytotoxic (confluency <70% of control), agonist: Imiquimod (TLR7) […].
Where [10] appears, read: library stock concentration (final ~1000-fold dilution): 10 mM, cytotoxicity flag (confluency mask): cytotoxic (confluency <70% of control), agonist: MPLA (TLR4) […].
Setting [11] is: library stock concentration (final ~1000-fold dilution): 10 mM water, cytotoxicity flag (confluency mask): not cytotoxic, agonist: Imiquimod (TLR7) […].
Where [12] appears, read: library stock concentration (final ~1000-fold dilution): 10 mM water, cytotoxicity flag (confluency mask): not cytotoxic, agonist: MPLA (TLR4) […].

Over roughly 2,900 compounds, “NF-kB SEAP reporter activity, fold change vs agonist alone” has its median near 0.99; the highest 2% begin near 2.6. The list comes from a sample in which the highest values are over-represented; it also holds similar structures and randomly drawn compounds.

Take `O=C(Oc1coc(CSc2ncccn2)cc1=O)c1ccc([N+](=O)[O-])cc1`: the “NF-kB SEAP reporter activity” value in the experiment with RAW-Dual [1] (setting [4]) amounted to 0.717; in the experiment on RAW-Dual [1] (setting [5]) it was 1.01.
With `O=C(Oc1coc(CSc2ncccn2)cc1=O)c1ccc([N+](=O)[O-])cc1` (library stock concentration (final ~1000-fold dilution): 10 mM), the “NF-kB SEAP reporter activity” value with RAW-Dual [2] (agonist: LPS (TLR4) 0.1 ug/mL) was determined as 1.26; with RAW-Dual [2] (setting [6]), 0.944; in the experiment on RAW-Dual [2] (setting [7]) it was 1.19; with RAW-Dual [2] (setting [8]), 0.981.
Consider `O=C(Nc1ccccc1C(=O)O)c1cc(S(=O)(=O)c2ccccc2)ccc1Cl`, for which the “NF-kB SEAP reporter activity” value is 0.883 in the experiment on RAW-Dual [1] (setting [4]) and 1.01 with RAW-Dual [1] (setting [5]).
In the case of `COCCOc1cc(F)c2c(Nc3ccc(NC(=O)Cn4cc(C(C)C)nn4)cc3)ncnc2c1` (library stock concentration (final ~1000-fold dilution): 10 mM), the “NF-kB SEAP reporter activity” value in the experiment on RAW-Dual [2] (agonist: LPS (TLR4) 0.1 ug/mL) was 1.36; in the experiment on RAW-Dual [2] (setting [6]), 0.989; in the experiment with RAW-Dual [2] (setting [7]), 1.16; in the experiment with RAW-Dual [2] (setting [8]) it was 1.24.
As for `COCCOc1cc(F)c2c(Nc3ccc(NC(=O)Cn4cc(C(C)C)nn4)cc3)ncnc2c1`, the figures for the “NF-kB SEAP reporter activity” value with RAW-Dual [1] (setting [4]) and in the experiment with RAW-Dual [1] (setting [5]) were 1.14 and 1.01, respectively.
Take `CC(C)c1cnn2c(NCc3ccccc3)cc(NCCCCCCN)nc12.Cl`: the “NF-kB SEAP reporter activity” value in the experiment on RAW-Dual [1] (setting [9]) was determined as 2.18; in the experiment with RAW-Dual [1] (setting [10]), 0.882.
For `CC(C)c1cnn2c(NCc3ccccc3)cc(NCCCCCCN)nc12.Cl` (library stock concentration (final ~1000-fold dilution): 10 mM), the “NF-kB SEAP reporter activity” value in the experiment with RAW-Dual [3] (agonist: LPS (TLR4) 0.1 ug/mL) was found to be 0.271; in the experiment with RAW-Dual [3] (setting [6]) it was 0.234; in the experiment with RAW-Dual [3] (setting [7]), 1.08; in the experiment with RAW-Dual [3] (setting [8]), 1.5.
`COc1cc2c(cc1NS(=O)(=O)c1ccc(Br)cc1C)n(C)c(=O)n2C` (library stock concentration (final ~1000-fold dilution): 10 mM): the “NF-kB SEAP reporter activity” value in the experiment on RAW-Dual [2] (agonist: LPS (TLR4) 0.1 ug/mL) amounted to 1.73; with RAW-Dual [2] (setting [6]), 1.23; in the experiment on RAW-Dual [2] (setting [7]), 0.828; with RAW-Dual [2] (setting [8]) it was 1.08.
The corresponding values for `COc1ccccc1S(=O)(=O)Nc1ccc2c(c1)CN(C)C(=O)N2` (library stock concentration (final ~1000-fold dilution): 10 mM) are 3.81, 2.25, 0.457 and 1.4.
For the compound `COc1ccccc1N1CCN(CCCNc2cc(=O)n(C)c(=O)n2C)CC1.Cl` (library stock concentration (final ~1000-fold dilution): 10 mM), the “NF-kB SEAP reporter activity” value in the experiment on RAW-Dual [2] (agonist: LPS (TLR4) 0.1 ug/mL) stood at 1.02; in the experiment on RAW-Dual [2] (setting [6]) it was 0.978; with RAW-Dual [2] (setting [7]) it was 1.06; with RAW-Dual [2] (setting [8]), 1.17.
On to `COc1ccccc1N1CCN(CCCNc2cc(=O)n(C)c(=O)n2C)CC1.Cl`, for which the “NF-kB SEAP reporter activity” value with RAW-Dual [1] (setting [4]) came to 1.18; in the experiment with RAW-Dual [1] (setting [5]), 0.935.
Consider `COc1ccccc1S(=O)(=O)Nc1ccc2c(c1)CN(C)C(=O)N2`, for which the “NF-kB SEAP reporter activity” value worked out at 2.14 with RAW-Dual [1] (setting [4]) and 2.51 in the experiment with RAW-Dual [1] (setting [5]).
The corresponding values for `COc1cc2c(cc1NS(=O)(=O)c1ccc(Br)cc1C)n(C)c(=O)n2C` are 0.973 and 1.39.
The corresponding values for `CN1C(=N)NC(C)(c2cc(NC(=O)c3ccc(F)cn3)ccc2F)CS1(=O)=O` (stereo not given) are 0.847 and 0.931.
Consider `CN1C(=N)NC(C)(c2cc(NC(=O)c3ccc(F)cn3)ccc2F)CS1(=O)=O` (stereo not given) (library stock concentration (final ~1000-fold dilution): 10 mM), for which the “NF-kB SEAP reporter activity” value with RAW-Dual [2] (agonist: LPS (TLR4) 0.1 ug/mL) came out at 0.906; in the experiment with RAW-Dual [2] (setting [6]) it was 0.673; with RAW-Dual [2] (setting [7]), 0.747; in the experiment with RAW-Dual [2] (setting [8]) it was 0.657.
For `O=C(O)CN1C(=O)c2cccc3cccc(c23)C1=O` (library stock concentration (final ~1000-fold dilution): 10 mM) the same measures were 0.89, 0.942, 1.03 and 1.06.
On to `O=C(O)CN1C(=O)c2cccc3cccc(c23)C1=O`, for which the figures for the “NF-kB SEAP reporter activity” value in the experiment with RAW-Dual [1] (setting [4]) and with RAW-Dual [1] (setting [5]) were 0.931 and 1.03, respectively.
For the compound `COc1ccc(-n2c(SCCCN3C(=O)c4cccc5cccc(c45)C3=O)nnc2-c2ccncc2)cc1` (library stock concentration (final ~1000-fold dilution): 10 mM), the “NF-kB SEAP reporter activity” value in the experiment with RAW-Dual [2] (agonist: LPS (TLR4) 0.1 ug/mL) was determined as 2.06; with RAW-Dual [2] (setting [6]), 1.17; in the experiment with RAW-Dual [2] (setting [7]), 1.3; in the experiment on RAW-Dual [2] (setting [8]), 2.18.
Turning to `O=C(CCCCCN1C(=O)c2cccc3cccc(c23)C1=O)NO`, the “NF-kB SEAP reporter activity” value with RAW-Dual [1] (setting [9]) worked out at 1.51; with RAW-Dual [1] (setting [10]), 2.33.
`COc1ccc(-n2c(SCCCN3C(=O)c4cccc5cccc(c45)C3=O)nnc2-c2ccncc2)cc1`: the “NF-kB SEAP reporter activity” value with RAW-Dual [1] (setting [4]) stood at 1.08; with RAW-Dual [1] (setting [5]), 1.32.
Take `O=C(CCCCCN1C(=O)c2cccc3cccc(c23)C1=O)NO` (library stock concentration (final ~1000-fold dilution): 10 mM): the “NF-kB SEAP reporter activity” value amounted to 3.67 in the experiment with RAW-Dual [3] (agonist: LPS (TLR4) 0.1 ug/mL), 2.57 in the experiment with RAW-Dual [3] (setting [6]), 1.28 with RAW-Dual [3] (setting [7]) and 2.06 in the experiment on RAW-Dual [3] (setting [8]).
Regarding `CCCCCOc1ccc(-c2ccc(-c3ccc(C(=O)NC4CC(O)C(O)NC(=O)C5C(O)C(C)CN5C(=O)C(C(C)O)NC(=O)C(C(O)C(O)c5ccc(O)cc5)NC(=O)C5CC(O)CN5C(=O)C(C(C)O)NC4=O)cc3)cc2)cc1` (stereo not given), the “NF-kB SEAP reporter activity” value in the experiment with RAW-Dual [1] (setting [9]) is 1.67; in the experiment on RAW-Dual [1] (setting [10]), 2.43.
With `CCCCCOc1ccc(-c2cc(-c3ccc(C(=O)NC4CC(O)C(O)NC(=O)C5C(O)C(C)CN5C(=O)C(C(O)CC(N)=O)NC(=O)C(C(O)C(O)c5ccc(O)c(OS(=O)(=O)O)c5)NC(=O)C5CC(O)CN5C(=O)C(C(C)O)NC4=O)cc3)no2)cc1` (stereo not given), the “NF-kB SEAP reporter activity” value is 0.949 in the experiment with RAW-Dual [1] (setting [11]) and 1.14 in the experiment with RAW-Dual [1] (setting [12]).
The corresponding values for `CCC(C)CC(C)CCCCCCCCC(=O)NC1CC(O)C(NCCN)NC(=O)C2C(O)CCN2C(=O)C(C(O)CCN)NC(=O)C(C(O)C(O)c2ccc(O)cc2)NC(=O)C2CC(O)CN2C(=O)C(C(C)O)NC1=O` (stereo not given) are 0.901 and 0.866.
As to `CCCCCOc1ccc(-c2ccc(-c3ccc(C(=O)NC4CC(O)C(O)NC(=O)C5C(O)C(C)CN5C(=O)C(C(C)O)NC(=O)C(C(O)C(O)c5ccc(O)cc5)NC(=O)C5CC(O)CN5C(=O)C(C(C)O)NC4=O)cc3)cc2)cc1` (stereo not given) (library stock concentration (final ~1000-fold dilution): 10 mM), the “NF-kB SEAP reporter activity” value in the experiment with RAW-Dual [3] (agonist: LPS (TLR4) 0.1 ug/mL) amounted to 3.72; in the experiment on RAW-Dual [3] (setting [6]), 0.545; in the experiment with RAW-Dual [3] (setting [7]), 1.28; in the experiment with RAW-Dual [3] (setting [8]) it was 1.42.
For the compound `CCCCCOc1ccc(-c2cc(-c3ccc(C(=O)NC4CC(O)C(O)NC(=O)C5C(O)C(C)CN5C(=O)C(C(O)CC(N)=O)NC(=O)C(C(O)C(O)c5ccc(O)c(OS(=O)(=O)O)c5)NC(=O)C5CC(O)CN5C(=O)C(C(C)O)NC4=O)cc3)no2)cc1` (stereo not given) (library stock concentration (final ~1000-fold dilution): 10 mM water), the “NF-kB SEAP reporter activity” value with RAW-Dual [2] (agonist: LPS (TLR4) 0.1 ug/mL) is 1.2; in the experiment on RAW-Dual [2] (setting [6]), 1.05; in the experiment with RAW-Dual [2] (setting [7]), 0.968; in the experiment with RAW-Dual [2] (setting [8]) it was 1.09.
Turning to `CCC(C)CC(C)CCCCCCCCC(=O)NC1CC(O)C(NCCN)NC(=O)C2C(O)CCN2C(=O)C(C(O)CCN)NC(=O)C(C(O)C(O)c2ccc(O)cc2)NC(=O)C2CC(O)CN2C(=O)C(C(C)O)NC1=O` (stereo not given) (library stock concentration (final ~1000-fold dilution): 10 mM water), the “NF-kB SEAP reporter activity” value is 1.29 with RAW-Dual [2] (agonist: LPS (TLR4) 0.1 ug/mL), 1.08 with RAW-Dual [2] (setting [6]), 1.09 in the experiment on RAW-Dual [2] (setting [7]) and 0.968 with RAW-Dual [2] (setting [8]).
